Bioassay records (PubChem BioAssay)
An excerpt weighted towards active compounds, which were near 3.5% of everything screened.
GPR151 activ – human GPR151 activation | activation, % at 11.2 µM | AID 1508602 | Q8TDV0 | PathHunter beta-arrestin GPR151 cells, luminescence | 1% of 650,000 active; in the data active = activation above about 4.9%;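 note: 0% = median of compound wells and 100% = cells with positive control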
TEAD-YAP inh – TEAD-YAP interaction inhibition | HEK-TIYL cells, TEAD-Gal4/YAP UAS-luciferase luminescence | 1.4% of 640,000 active | inhibition, % at 9.12 µM; in the data active = inhibition above about 32%;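 note: 0% = median of test compound wells and 100% = reference inhibitor wells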
FBW7 activator – human FBW7 E3 ligase activation, primary screen; Q969H0; AlphaScreen FBW7–phospho-cyclin E peptide binding, activator screen; normalized activity (activation), % at 26.1 µM; 0.13% of 650,000 active; in the data active = normalized activity above about 1.9%;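 note: purified mutant Fbw7 with reduced substrate affinity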
MITF primary – blocks human microphthalmia-associated transcription factor; inhibition, % at 2.6 µM; 0.91% of 650,000 active; AlphaScreen MITF homodimerization, bead proximity signal; in the data active = inhibition above about 50%;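 note: 0% = vehicle wells with protein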
Target sequence (O75030 whole entry, looked up): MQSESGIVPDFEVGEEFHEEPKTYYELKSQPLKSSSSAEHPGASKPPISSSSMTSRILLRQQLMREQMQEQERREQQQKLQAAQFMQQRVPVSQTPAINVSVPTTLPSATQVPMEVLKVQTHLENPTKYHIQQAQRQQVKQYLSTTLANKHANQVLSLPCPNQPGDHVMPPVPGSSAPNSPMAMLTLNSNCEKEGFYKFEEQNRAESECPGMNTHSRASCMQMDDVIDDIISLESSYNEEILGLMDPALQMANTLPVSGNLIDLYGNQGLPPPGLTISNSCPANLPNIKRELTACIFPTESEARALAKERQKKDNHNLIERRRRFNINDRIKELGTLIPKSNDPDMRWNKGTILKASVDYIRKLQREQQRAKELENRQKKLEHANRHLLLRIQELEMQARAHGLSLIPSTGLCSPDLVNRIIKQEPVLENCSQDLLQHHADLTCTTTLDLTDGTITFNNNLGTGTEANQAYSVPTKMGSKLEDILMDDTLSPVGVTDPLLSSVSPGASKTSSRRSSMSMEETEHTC
GPR151 confirm – human GPR151 activation, confirmation screen; shares compounds with GPR151 activ; GPR151 PathHunter beta-arrestin cells, luminescence, 90 min; % of EA-reagent control over plate median; activation, % at 11.2 µM; 6,700 tested, under 10 active;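 active = mean percent activation across replicates above the confirmation screen cutoff of 4.91%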
GPR119 ag – GPR119 activation, counter-screen for GPR151 activators; shares compounds with GPR151 activ; GPR119 PathHunter beta-arrestin cells, luminescence, 90 min; 0 = compound-well median, 100 = enzyme-acceptor control; activation, % at 11.2 µM; 0.3% of 6,700 active; AID 1508611;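 active = mean percent activation in the counterscreen above 29.09%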;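 note: counterscreen on off-target GPR119 to flag nonselective hits from the GPR151 activator screen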
Starred values were filed as active, the others as inactive; x = no result given; ! = not active in a repeat.

SMILES	GPR151 activ	TEAD-YAP inh	FBW7 activator	MITF primary	GPR151 confirm	GPR119 ag
CC(C)(C)SCCNC(=O)CN(c1ccc(Br)cc1)S(C)(=O)=O	-1	2	0	10	x	x
CC1(C)Cc2c(sc(NC(=O)c3ccccc3F)c2C(N)=O)C(C)(C)N1	6.3*	5	0	3	0	2
COCc1ccc(C(=O)N2CCC(C(Cc3ccccc3)N(C)Cc3cccnc3)CC2)o1 (stereo unspecified)	0	-7	0	-15	x	x
COc1cc2c(cc1OC)C(COc1ccc(F)cc1)N(C(=O)/C=C/c1cc(OC)c(OC)c(OC)c1)CC2 (stereo unspecified)	6.3*	7	0	5	1	10
c1cc(-c2ccc3cnc(Nc4ccc(-n5cnc(N6CCOCC6)n5)cc4)nc3c2)ccn1	-1	-40	0	16	x	x
CC(=O)Nc1cccc(NC(=O)CCc2ccccc2)c1	0	-19	0	2	x	x
COc1ccccc1OCCOc1ccc(C=O)cc1	-1	-2	0	6	x	x
Cc1ccc(-n2c3c(cc(C(=O)Nc4cccc(F)c4)c2=O)C(=O)CCC3)cc1	-1	-1	0	2	x	x
CN1CCC(=C2c3ccccc3C=Cc3ccccc32)CC1	5.3*!	-11	0	-15	0	-6
COc1ccc(CCNC(=O)Cn2ncc3c(=O)oc4ccccc4c32)cc1OC	0	0	0	0	x	x
Nc1nc(Nc2ccc(Oc3ccccc3)cc2)cc(-c2csc3ccccc23)n1	6.7*	52*	0	5	0	2
CSc1nc2ccc(NC(=O)Cn3cnc4ccccc4c3=O)cc2s1	5.9*	7	0	7	2	3
COc1ccccc1NC(=O)NNC(=O)CN(C)S(=O)(=O)c1ccc(C)cc1	5.3*	8	0	4	0	4
Cc1ccc2ncc(C(=O)Nc3cc(C)on3)c(=O)n2c1	8.2*	-20	0	9	0	-3
CC(=O)Nc1ccc(C(=O)CSc2n[nH]c(-c3ccco3)n2)cc1	0	8	0	7	x	x
O=C(Nc1ccc(-c2cn[nH]c2)cc1)C1CCc2ccccc2C1 (stereo unspecified)	5.4*	-4	0	-5	0	8
COc1cc(NC(=O)CN(C)S(=O)(=O)c2ccc3ccccc3c2)c(OC)cc1Cl	5.8*	-2	0	0	-1	-16
N#Cc1ccc(N2CCc3ccccc3C2)c([N+](=O)[O-])c1	0	-5	0	1	x	x
O=C(COc1ccc(/C=C2/NC(=O)N(c3ccccc3)C2=O)cc1Cl)Nc1ccccc1	9.0*	-12	0	-6	-1	-14
CN(Cc1ccccc1)S(=O)(=O)c1ccc(NS(C)(=O)=O)cc1	5.7*	2	0	10	-1	-11
COc1cc(C2NC(=O)NC(C)=C2C(C)=O)cc(Br)c1OCc1ccccc1 (stereo unspecified)	5.7*	-8	0	19	2	10
NC(=O)c1ccc(-c2cc(NCCc3ccc(O)cc3)nc(N)n2)cc1	-2	-13	0	-8	x	x
Cc1ccc(C(=O)N2CCN(Cc3ccc4c(c3)OCO4)CC2)o1	10*	2	0	5	0	-12
CC(=O)Nc1ccc(NS(=O)(=O)c2cc(C(C)(C)C)cc(C)c2C)cc1	6.4*	4	0	-4	0	6
O=c1c2cccnc2n(Cc2cccc(Cl)c2)c(=O)n1Cc1ccc2c(c1)OCO2	4	11	0	-1	x	x
SMILES	GPR151 activ	TEAD-YAP inh	FBW7 activator	MITF primary	GPR151 confirm	GPR119 ag
COc1ccc(N2CCN(C3CCCN(C(=O)c4csc(SC)n4)C3)CC2)cc1 (stereo unspecified)	4.9*	-1	0	5	1	9
CCn1ncc(CNC(=O)c2cc3nc(-c4ccco4)cc(C(F)(F)F)n3n2)c1C	5.0*	20	0	2	1	-1
CCC(C)NC(=O)c1cn(-c2cccc(OC)c2)c(=O)c2ccccc12 (stereo unspecified)	5.4*	-3	0	3	0	2
CC(C)NC(=O)c1cnc2scc(-c3ccccc3)n2c1=O	8.5*	2	0	3	2	3
CCOC(=O)c1cccc(Nc2c(-c3ccc(C)c(C)c3)c(=O)c2=O)c1	12*	-4	0	2	1	-2
CCOC(=O)CSC1=C(C#N)C(c2ccc(C)cc2)CC(=O)N1 (stereo unspecified)	-1	1	0	9	x	x
CCCNc1nc(N2CCN(Cc3ccc4c(c3)OCO4)CC2)nc2c1ncn2C(C)C	2	-1	0	11	x	x
NC(=O)c1c(NC(=O)C2C3C=CC(C3)C2C(=O)O)sc2c1CCCCCC2 (stereo unspecified)	2	6	1	12	x	x
CCC(=O)N1c2ccccc2NC2=C(C(=O)CC(C)(C)C2)C1c1ccc(Cl)cc1 (stereo unspecified)	5.1*	10	0	0	0	-17
N#C/C(=C\c1c[nH]c2ccccc12)C(=O)N1CCc2ccccc2C1	-1	-10	0	-12	x	x
CCOC(=O)N1CCC(n2c(SCC(=O)NCCc3ccccc3)nc3ccccc3c2=O)CC1	-1	-25	0	5	x	x
CCCN1C(=O)/C(=C2\SC(=S)N(CCOC)C2=O)c2ccccc21	5.6*	8	0	11	1	-4
N#CCn1cc(/C=C(/C#N)C(=O)Nc2cccc(Br)c2)c2ccccc21	-2	-4	1	7	x	x
CCOc1ccccc1NC(=O)CSC(C)c1nc2ccccc2c(=O)[nH]1 (stereo unspecified)	0	-12	0	0	x	x
Cc1ccc(CN2CCN(C(=O)c3ccccc3)CC2)cc1	0	-2	0	47	x	x
O=C(CCCCn1c(=O)c2ccccc2n(Cc2ccc(F)cc2Cl)c1=O)NCc1cccs1	-1	-6	0	-7	x	x
Cc1nc2ccccn2c1C(=O)NCc1ccc(Cl)nc1	3	0	0	10	x	x
OC(CNC1CCCC1)COc1ccc2c(c1)CCC2 (stereo unspecified)	12*	9	0	-8	-1	-10
Cc1noc(C)c1-c1nc(NCCOc2ccccc2)c2ncn(C3CCCCC3)c2n1	-1	2	0	-3	x	x
CC1=C(C)SC(=C(C#N)c2nnc(N3CCOCC3)n2-c2ccccc2)S1	5.4*	6	0	-1	0	-2
COc1ccc(-c2nc3c(c4c2C[C@H](c2ccccc2)OC4)CN(C(=O)NCc2ccco2)CC3)c(C)c1	5.9*	x	0	10	0	-2
Cc1ccc(C(=O)Nc2ccc(C(=O)N/N=C/c3cccc(C)n3)cc2)cc1	6.1*	14	0	1	0	-3
COc1cc(NC(=O)Cc2ccc(Cl)cc2)c(OC)cc1Cl	0	3	0	50	x	x
CCOC(=O)C1CCN(Cc2ccc(F)cc2)CC1	0	10	0	19	x	x
